Records with an inconclusive call do not appear. Where a call stands in place of a potency, no number is given. Activity calls are given as the source filed them. Calls follow the shape of the full dose curve.
Potency is read from the fitted curve at half-maximal effect.

This experiment in a line: Cytotoxicity counterscreen for inhibitors of SARS-CoV-2 cell entry (AID 1645845). Also: nearly all actives have a fitted effect of over 50% in size. To be noted: cell viability (SARS-CoV-2 entry assay cells); series mostly up to 57.1 µM. The method in brief:
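HEK293-ACE2 cells (Expi293F stably expressing human ACE2) seeded overnight, then compound for 1 h plus 48 h at 37C. Viability as ATP content by luminescence; normalized to wells with cells and media-only wells.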
For orientation: Counterscreens check selectivity or assay interference.
As for `O=C1O[C@H](CO)[C@@H](O)[C@H](O)[C@H]1O`, the Potency result was “inactive”.

As to `O=C(Cn1ccnc1[N+](=O)[O-])NCc1ccccc1`, the Potency entry was “inactive”.

Regarding `O=c1[nH]c(=O)n([C@H]2C[C@H](O)[C@@H](CO)O2)cc1Br`, the Potency entry was “inactive”.

For `CCCCCCCN(CC)CCCC(O)c1ccc(NS(C)(=O)=O)cc1` (stereo unspecified), the Potency result was “inactive”.

Turning to `C=CCN1C[C@H](C(=O)N(CCCN(C)C)C(=O)NCC)C[C@@H]2c3cccc4[nH]cc(c34)C[C@H]21`, the Potency result was “inactive”.

`CCCC(=O)O[C@]1(C(=O)COC(=O)CC)CC[C@H]2[C@@H]3CCC4=CC(=O)CC[C@]4(C)[C@H]3[C@@H](O)C[C@@]21C`: the Potency result was “inactive”.

As for `CC1c2ccccc2CN1NC(=O)c1ccc(Cl)c(S(N)(=O)=O)c1` (stereo unspecified), the Potency result was “inactive”.

In the case of `CO[C@@]1(NC(=O)Cc2cccs2)C(=O)N2C(C(=O)O)=C(COC(N)=O)CS[C@@H]21`, the Potency result is “inactive”.

Regarding `OC[C@H]1O[C@@H](Oc2ccc(O)cc2)[C@H](O)[C@@H](O)[C@@H]1O`, the Potency entry is “inactive”.

As for `O=C(O[C@H]1CN2CCC1CC2)N1CCc2ccccc2[C@@H]1c1ccccc1`, the Potency entry is “inactive”.

For `CN(C)c1ccc2nc3ccc(=[N+](C)C)cc-3sc2c1`, the Potency is 7.08 µM (active).

In the case of `Cc1cc(NS(=O)(=O)c2ccc(N)cc2)no1`, the Potency result was “inactive”.

`CO[C@@]1(NC(=O)CSCC#N)C(=O)N2C(C(=O)O)=C(CSc3nnnn3C)CS[C@@H]21`: the Potency result is “inactive”.

Take `O=[N+]([O-])c1cncn1CCN1CCOCC1`: the Potency entry was “inactive”.

On to `CC(=O)N(CC(O)CO)c1c(I)c(C(=O)NCC(O)CO)c(I)c(C(=O)NCC(O)CO)c1I` (stereo unspecified), for which the Potency entry was “inactive”.

Take `CC(=O)NS(=O)(=O)c1ccc(N)cc1`: the Potency result is “inactive”.

Values taken from PubChem BioAssay (NCATS).
